# Test results reported in PubChem BioAssay (NCI).
# Several values for one entry are separate records, joined by “and”; a condition that tells them apart may be missing. Identical values can stand only once. Compounds without any hit were thinned out: in the full panel of roughly 83,000, 20% have a hit.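 A percent growth of 40 corresponds to 60% growth inhibition; 0 means no net growth; -100 means all cells died. Active threshold: below 10.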 Activity calls are given as the source filed them.
# Experiments:
# Assay in all cases: NCI-60 one-dose screen, 48 h (100 = growth as untreated, 0 = no growth, -100 = all killed)
# Details in all cases: 10 µM unless noted
# [1] = system: DU-145 prostate
# [2] = system: K-562 leukemia
# [3] = system: MALME-3M melanoma
# [4] = system: MDA-MB-231 breast
# [5] = system: RXF 393 renal
# [6] = system: SF-268 CNS
# [7] = system: SF-539 CNS
# [8] = system: UACC-257 melanoma
# [9] = system: M14 melanoma
# [10] = system: HCT-15 colon
# [11] = system: HT29 colon
# [12] = system: SNB-75 CNS
# [13] = system: SNB-19 CNS
# [14] = system: U251 CNS
# [15] = system: SK-MEL-5 melanoma
# [16] = system: LOX IMVI melanoma
# [17] = system: SK-MEL-28 melanoma
# [18] = system: SF-295 CNS
# [19] = system: UACC-62 melanoma
# [20] = system: PC-3 prostate
SMILES,growth [1],growth [2],growth [3],growth [4],growth [5],growth [6],growth [7],growth [8],growth [9],growth [10],growth [11],growth [12],growth [13],growth [14],growth [15],growth [16],growth [17],growth [18],growth [19],growth [20]
Cc1cc(=O)[nH]n1-c1cc(Cl)ccc1N,132% (inactive),99.4% (inactive),108% (inactive),124% (inactive),107% (inactive),116% (inactive),102% (inactive),89.8% (inactive),99.8% (inactive),92.4% (inactive),102% (inactive),88.4% (inactive),112% (inactive),108% (inactive),112% (inactive),94.7% (inactive),115% (inactive),–,–,–
Cc1nc(NC(=O)COc2cccc(/C=C3\COc4ccccc4C3=O)c2)sc1C,63.1% (inactive),-65.2% (active),-68.1% (active),0.962% (active),–,-63.3% (active),-63.9% (active),-49% (active),-79.4% (active),-63.8% (active),-100% (active),54.2% (inactive),–,-100% (active),–,-94.3% (active),-61.2% (active),25.3% (inactive),-18.9% (active),–
O=C1C(OCCOc2ccccc2)=C(OCCOc2ccccc2)C(=O)c2ccccc21,56.7% (inactive),66.4% (inactive),54.7% (inactive),70.5% (inactive),79.4% (inactive),77.2% (inactive),94.9% (inactive),14.8% (inactive),51.4% (inactive),26.7% (inactive),107% (inactive),69.4% (inactive),57.6% (inactive),18.9% (inactive),13.6% (inactive),22.6% (inactive),93.5% (inactive),–,–,44.4% (inactive)
CC(C)(C)[Si](C)(C)OC1[C@@H](COC(N)=O)O[C@@H](n2cnc3c(N)ncnc32)[C@H]1O[Si](C)(C)C(C)(C)C (some centres undefined),75.1% (inactive),7.16% (active),111% (inactive),100% (inactive),106% (inactive),79.8% (inactive),97.4% (inactive),–,98.8% (inactive),88% (inactive),93.6% (inactive),–,–,82.7% (inactive),96.9% (inactive),98.2% (inactive),98.3% (inactive),118% (inactive),85.5% (inactive),18.4% (inactive)
FC(F)(F)c1cc(CNc2ncc(Br)c(Cl)n2)cc(C(F)(F)F)c1,107% (inactive),89.1% (inactive),75.8% (inactive),121% (inactive),86% (inactive),102% (inactive),97% (inactive),96.4% (inactive),98.1% (inactive),97.7% (inactive),106% (inactive),95.4% (inactive),112% (inactive),–,97.3% (inactive),90.5% (inactive),102% (inactive),–,103% (inactive),92.2% (inactive)
C(=C\c1ccccc1)/CN1CCN(C(c2ccccc2)c2ccccc2)CC1,109% (inactive),79.2% (inactive),106% (inactive),91.5% (inactive),81% (inactive),98.5% (inactive),90.7% (inactive),92.1% (inactive),99.1% (inactive),80.9% (inactive),–,85.4% (inactive),96.3% (inactive),–,95.5% (inactive),99.7% (inactive),91.9% (inactive),–,96.9% (inactive),77.5% (inactive)
Brc1ccccc1Nc1ccc2nnc(-c3ccncc3)n2n1,113% (inactive),46.9% (inactive),99.7% (inactive),108% (inactive),101% (inactive),99.4% (inactive),104% (inactive),106% (inactive),101% (inactive),80.6% (inactive),109% (inactive),93.9% (inactive),100% (inactive),102% (inactive),104% (inactive),92.5% (inactive),99% (inactive),–,108% (inactive),102% (inactive)
Cc1ccc(N=c2nc3sc4c(C)ccc(C)c4n3c(N)c2C#N)cc1,105% (inactive),88.6% (inactive),125% (inactive),93.9% (inactive),124% (inactive),92.6% (inactive),99.1% (inactive),–,102% (inactive),104% (inactive),104% (inactive),92.1% (inactive),–,96.1% (inactive),–,99.4% (inactive),105% (inactive),91.1% (inactive),–,88% (inactive)
Cc1nn2c(-c3nc4ccc(Cl)cc4[nH]3)c(-c3ccc(F)cc3)nc2s1,104% (inactive),88.6% (inactive),128% (inactive),116% (inactive),96.6% (inactive),101% (inactive),97.1% (inactive),92.9% (inactive),95.4% (inactive),76.4% (inactive),94.4% (inactive),86.3% (inactive),112% (inactive),97.6% (inactive),90.9% (inactive),91.1% (inactive),93.8% (inactive),–,91.6% (inactive),78.6% (inactive)
CC(C)OC1=C(Cl)C(=O)c2ccccc2C1=O,119% (inactive),22.8% (inactive),111% (inactive),85.6% (inactive),99.6% (inactive),93.5% (inactive),38.4% (inactive),89.6% (inactive),97.8% (inactive),51.4% (inactive),–,75.8% (inactive),90.1% (inactive),57.4% (inactive),96.8% (inactive),86.5% (inactive),101% (inactive),–,–,69.1% (inactive)
CC(=O)Nc1ccc(Sc2ccc([N+](=O)[O-])o2)cc1,34.7% (inactive),17.6% (inactive),-16.5% (active),58.6% (inactive),-57.1% (active),54.5% (inactive),15.3% (inactive),-43.4% (active),12.3% (inactive),2.17% (active),26.4% (inactive),58.3% (inactive),118% (inactive),31.9% (inactive),59.5% (inactive),5.12% (active),–,–,–,58.9% (inactive)
Nc1ccccc1-c1n[nH]c(=O)[nH]c1=O,121% (inactive),107% (inactive),106% (inactive),113% (inactive),–,114% (inactive),101% (inactive),–,99% (inactive),104% (inactive),106% (inactive),89.5% (inactive),–,94.2% (inactive),–,97.8% (inactive),103% (inactive),79% (inactive),89% (inactive),96.9% (inactive)
CN(C)CCNc1ccc(NCC[N+](C)(C)Cc2ccc([N+](=O)[O-])cc2)c2c1C(=O)c1c(O)ccc(O)c1C2=O,–,–,–,–,–,–,–,–,–,–,–,–,–,–,–,–,–,–,24.1% [100 µM] (inactive) and 0.198% [100 µM] (active),–
N#Cc1c(O)c2c(c(O)c1C#N)C(=O)c1ccccc1C2=O,–,–,-16.5% (active),2.69% (active),92.3% (inactive),32.6% (inactive),46.9% (inactive),28.4% (inactive),2.51% (active),26.9% (inactive),0.694% (active),145% (inactive),70.8% (inactive),3.42% (active),-73.1% (active),–,–,59.6% (inactive),-17.3% (active),14.3% (inactive)
O=C(c1ccccc1)C(Br)C(Br)c1cccc([N+](=O)[O-])c1 (centres undefined),76% (inactive),–,-43.1% (active),59.9% (inactive),-78.8% (active),72.1% (inactive),38.1% (inactive),19.8% (inactive),34.3% (inactive),-26.6% (active),-42.4% (active),80.9% (inactive),82.4% (inactive),17.7% (inactive),77.1% (inactive),-79.4% (active),63.6% (inactive),88.5% (inactive),81.4% (inactive),67.4% (inactive)
CC(C)(C)O/N=C/c1cc(NC(=S)c2ccsc2)ccc1Cl,–,–,–,–,–,–,–,–,–,–,–,–,–,–,–,–,–,–,-90.7% [100 µM] (active) and -85.1% [100 µM] (active),–
